Measurements as given in PubChem BioAssay AID485364 (National Center for Advancing Translational Sciences (NCATS), 2010).
Hit rate of the full screen: of about 360,000 compounds, about 11,000 (3.1%) were called active. Where a call stands in place of a potency, no number is given. Not shown: some 4% with an inconclusive outcome. The sample holds actives, similar compounds and a random draw of the others, so the mix is not that of the screen. Calls come from the whole dose curve; as a rule, active = well fitted inhibition curve with a large enough effect; inconclusive = small, poorly fitted or top-dose-only effect; inactive = no such curve, though single readings can be large or run the other way.

Target: Schistosoma mansoni thioredoxin glutathione reductase (TGR) (UniProt Q962Y6)
Assay: qHTS Assay for the Inhibitors of Schistosoma Mansoni Peroxiredoxins; note: nearly all actives have a fitted effect of over 60% in size
Details: purified TGR, DTNB reduction, TNB absorbance 405 nm; series mostly up to 114 µM
Text: Schistosomiasis is a major neglected tropical disease that currently affects over 200 million. It is caused by different species of flatworms, such as Schistosoma mansoni. Over the last century, drugs to treat the disease have evolved from potassium antimonyl tartrate, artemisinin, oxamniquine, to praziquantel, with praziquantel remaining the universally-used single drug of choice over the past three decades. However, transmission rates have changed little with praziquantel, and there is evidence for the development of drug resistant parasites. Because there is currently no suitable alternative therapy available, there is an urgent need to identify new targets and drugs for schistosomiasis treatment. Thioredoxin glutathione reductase (TGR), one uniquely positioned S. mansoni enzyme, has been identified as a major component of the worms' distinct and compressed antioxidant "firewall". TGR is a multifunctional enzyme that catalyzes the interconversion between reduced and oxidized forms of both glutathione (GSH) and thioredoxins, thus making it an attractive new antiparasitic target. Recently, a quantitative high-throughput screen of the NIH Molecular Libraries Small Molecule Repository (MLSMR, ~71K at the time of the screen in 2007) was performed using an assay that targeted both TGR and peroxiredoxin2 (Prx2, an H2O2-reducing enzymatic component of the S. mansoni redox "firewall") by following the decrease of NADPH fluorescence. […] Additional mechanistic link between exogenous NO donation and parasitic injury for the oxadiazole-2-oxide class of compounds was also expanded and better defined. Although the screen addressed both TGR and Prx2, the assay required post-screen target deconvolution for further characterization of the actives. In addition, the fluorescence assay was also subject to fluorescence interference from compound library members. We have developed a 1536-well-based kinetic HTS assay to address TGR alone. The assay followed the reduction of 5, 5'-dithiobis (2-nitrobenzoic acid) (DTNB) (Ellman's reagent) by NADPH and measured the increase in absorbance at 412 nm of the reaction product, TNB. […] This assay format can be used to screen the current MLSMR collection (with >300K compounds available) to find novel TGR inhibitors. Furoxan is a good choice to serve as a positive control in the primary HTS assay.
Three microliters of reagents (100 uM NADPH and 20 nM TGR or 100 uM NADPH as no-enzyme control) were dispensed into 1,536-well black clear-bottomed plates. Compounds (23 nL) were transferred via Kalypsys pin tool equipped with 1536-pin array (10 nL slotted pins, V&P Scientific, San Diego, CA). The plates were then be incubated for 15 min at room temperature, and 1 uL aliquot of 500 uM NADPH were added, immediately followed by a 1 uL aliquot of 15 mM DTNB to start the reaction. The plate was transferred to a ViewLux high-throughput CCD imager (Perkin-Elmer, Wellesley, MA) where kinetic measurements of the TNB absorbance were acquired using a 405 excitation filter. Throughout the screen, reagent bottles and all liquid lines were made light-tight to minimize reagent degradation. All screening operations were performed on a fully integrated robotic system (Kalypsys, San Diego, CA) containing one RX-130 and two RX-90 anthropomorphic robotic arms (Staubli, Duncan, SC). Library plates were screened starting from the lowest and proceeding to the highest concentration, and a "double-dipping" step of the highest concentration was required to access higher concentrations of compounds. Vehicle-only plates, with DMSO being pin-transferred to the entire column 5-48 compound area, were inserted uniformly at the beginning and the end of each library in order to monitor for and record any shifts in the background, which can be affected by reagent dispensers or loss in enzyme activity overtime. […]
Potency is the fitted concentration of half-maximal effect.

SMILES	Potency
Cc1ccc(SCC(=O)NC(=O)NCc2ccco2)c(C)c1	inactive
COc1cc(C(c2c(NC(=O)c3ccco3)sc(C)c2C)N2CCOCC2)cc(OC)c1OC (centres undefined)	inactive
CCOC(=O)c1cc(-c2ccccc2)n(CCC(=O)Nc2ccccc2CC)c1C	inactive
CCOc1cc(C2C(C(=O)OC)=C(C)NC3=C2C(=O)c2ccccc23)ccc1O (centres undefined)	inactive
Cc1cc(=O)[nH]c(N/N=C/c2c(C)nn(-c3ccccc3Cl)c2Cl)n1	inactive
COc1ccc(S(=O)(=O)N(CC(=O)NCc2ccco2)c2ccc(F)cc2)cc1	inactive
O=C(CCl)N(Cc1cccc([N+](=O)[O-])c1)c1cccc(Cl)c1	2.51 µM (active)
Cc1cccc(Oc2c([N+](=O)[O-])c(=O)n(C)c3ccccc23)c1	3.98 µM (active)
CCOc1cccc2cc(-c3cn4c(n3)sc3cc(C)ccc34)c(=O)oc12	inactive
C=CCSc1nnc(N2C(=O)C(O)=C(C(=O)c3ccco3)C2c2ccc(F)cc2)s1 (centres undefined)	14.1 µM (active)
Cc1cccc(-n2ccnc2SCC(=O)Nc2cc(C(F)(F)F)ccc2Cl)c1	inactive
O=C(COc1ccc(Cl)cc1)Nc1ccc(-c2nc3cc(Cl)ccc3o2)c(O)c1	inactive
COC(=O)[C@@]12CCCN1[C@H](c1ccc(-c3ccc(F)cc3)c(OC)c1)[C@H]1C(=O)N(C)C(=O)[C@H]12	inactive
CC(=O)Nc1cccc(NC(=O)CSc2nccn2Cc2ccc3c(c2)OCO3)c1	inactive
CCc1ccc2ncc3c(-c4ccc(C)cc4)nn(CC(=O)NCc4ccccc4)c3c2c1	inactive
COc1ccc(C2C(C(C)=O)=C(O)C(=O)N2c2nccs2)cc1 (centres undefined)	inactive
CC(=O)C1=C(C)NC(=O)NC1c1ccc2c(c1)OCO2 (centres undefined)	inactive
Cc1ccc2c(c1)N(C(=O)CCC(=O)NCc1ccccc1F)CC(C)O2 (centres undefined)	inactive
Brc1cc(/C=N/n2cnnc2)oc1Br	inactive
COc1ccccc1NC(=O)c1cc(C2CC2)nc2c1c(C)nn2-c1ccc(C)cc1	inactive
CCOc1ccc(CCNC(=O)CN(c2ccc(C)cc2)S(=O)(=O)N(C)C)cc1OCC	inactive
O=C(NCC1COc2ccccc2O1)C1(c2ccccc2)CCCC1 (centres undefined)	inactive

SMILES	Potency
CN(C)CCCn1c(N)c(C#N)c2nc(C#N)c(C#N)nc21	20 µM (active)
N#CC1=C(N)Oc2c(c(=O)oc3ccccc23)C1c1ccccc1OC(=O)c1cccs1 (centres undefined)	inactive
CCCC[C@]12Cc3cc(OC)c(OC)cc3C(O1)C1=C(CC3(CCCCC3)OC1=O)O2	11.2 µM (active)
N#CC1=C(N)Oc2c(sc3ccccc23)C1c1ccco1 (centres undefined)	31.6 µM (active)
O=C1NC(=O)N(c2ccc(F)cc2)C(=O)/C1=C/c1ccc2c(c1)CCCN2Cc1ccccc1	17.8 µM (active)
CCN(CC)P(=O)(/C(Cl)=C\Nc1c(C)n(C)n(-c2ccccc2)c1=O)N(CC)CC	89.1 µM (active)
Cc1ccc(C)c(N2CCN(S(=O)(=O)c3ccc4c(c3)C(C(C)C)C(=O)N4)CC2)c1 (centres undefined)	inactive
CCOC(=O)Cn1c(=O)n(-c2ccccc2OC)c2nc(-c3cccc(F)c3)nc(C(N)=O)c21	inactive
Cc1ccc2oc(=O)c3cnn(CC(=O)NCc4ccccc4Cl)c3c2c1	inactive
c1coc(-c2nc3nc4ccccc4n3nc2-c2ccco2)c1	44.7 µM (active)
Cc1ccc(CNC(=O)Cn2cnc(S(=O)(=O)N3CCCCC3)c2)o1	inactive
C=CCn1c(SCC(=O)NCC2CCCO2)nc2sc(C)c(C)c2c1=O (centres undefined)	inactive
O=C(NN1C(=O)C2C3C=CC(C4CC34)C2C1=O)c1ccc(Cl)cc1 (centres undefined)	inactive
Cc1ccc(N2C(=O)C3C(c4ccccc4)(C2=O)C3(c2ccccc2)c2ccccc2)cc1 (centres undefined)	inactive
Cc1ccc(-c2nc(CS(=O)CC(=O)N3CCN(c4ncccn4)CC3)c(C)o2)cc1 (centres undefined)	7.08 µM (active)
O=c1cc2nc(-c3ccccc3)nc(SCCOc3ccc(Cl)cc3)n2[nH]1	inactive
O=C(NC1CC(=O)N(c2ccc(Cl)cc2)C1)C1CCCC1 (centres undefined)	inactive
CCC(Sc1nnc(-c2ccc(OC)cc2)c(-c2ccc(OC)cc2)n1)C(=O)NC1CCCCC1 (centres undefined)	inactive
CC(=O)c1ccc(NC(=O)CSc2nc(-c3ccccc3F)nc3c2c(=O)n(C)c(=O)n3C)cc1	inactive
COc1ccc(OC)c(NC(=O)C2CCCN(S(=O)(=O)c3ccc4c(c3)CCCC(=O)N4)C2)c1 (centres undefined)	inactive
Cc1cc2c(cc3c(SCc4nc(-c5ccccc5)oc4C)nnc(C)n32)o1	inactive
COc1ccc(CCN2C(=O)c3oc4cc(C)cc(C)c4c(=O)c3C2c2ccccc2F)cc1OC (centres undefined)	inactive

SMILES	Potency
CCOc1ccc(-n2c(SCC(=O)NCc3ccccc3)nc3n[nH]c(C)c3c2=N)cc1	inactive
Cc1ccc(C)c(NC(=O)Cn2ccn(-c3ccc(F)cc3)c(=O)c2=O)c1	inactive
COC(=O)c1ccc(NC(=O)CSc2n[nH]c(-c3ccccc3)n2)cc1	inactive
CCOC(=O)N1CCN(CC(=O)n2c(C)c(C)c3ccccc32)CC1	inactive
CCC1Oc2ccc(Cl)cc2N(CC(=O)O)C1=O (centres undefined)	inactive
CN(C)c1ccc(C(CNS(=O)(=O)c2cc(F)ccc2F)N2CCOCC2)cc1 (centres undefined)	44.7 µM (active)
CC(C)CNC(=O)COC(=O)/C=C/c1ccco1	inactive
CCCn1c2ccccc2c2cnn(CC(=O)N(C)c3ccccc3CC)c(=O)c21	inactive
C=C(C)C(=O)O[C@H]1C/C(C)=C\C(=O)/C=C(\C)[C@H](O)[C@@H]2OC(=O)C(=C)[C@@H]21	3.55 µM (active)
CCNC(=S)N1CCN(CCN=CC2=C(O)CC(C)(C)CC2=O)CC1	inactive
CCOC(=O)c1c(-c2ccccc2)oc2ccc(OCC(=O)NN)cc12	inactive
O=C(CSc1oc(-c2ccc(F)cc2)nc1S(=O)(=O)c1ccc(Br)cc1)NC1CCCCC1	inactive
Cc1c(Cl)cccc1NC(=O)CSc1ccc(-c2cccnc2)nn1	inactive
CN(c1ccccc1)S(=O)(=O)c1ccc(Cl)c(C(=O)OCC(=O)NCc2ccco2)c1	22.4 µM (active)
CCC(=O)Nc1c(C(=O)N2CCN(c3ccc(F)cc3)CC2)oc2ccccc12	inactive
CCN(CC(=O)NCc1ccco1)S(=O)(=O)c1ccc(F)cc1	inactive
CCCCCn1c(=O)[nH]c2cc(C(=O)Nc3ccc(F)cc3)ccc2c1=O	inactive
COc1ccc(C2CC(c3cccs3)=NN2c2ccc(F)cc2)cc1OC (centres undefined)	56.2 µM (active)
CCOc1cc(C2c3c(-c4ccc(Br)cc4)n[nH]c3C(=O)N2c2ccc(Cl)cc2)ccc1O (centres undefined)	inactive
O=C(COc1ccc(Cl)cc1)N(Cc1ccco1)Cc1ccco1	inactive
